Source: PubChem
IEC-6 cytotox: counter-screen for KLF5 inhibitors: cytotoxicity in IEC-6 cells | IEC-6 cytotoxicity, luminescence viability | inhibition, % at 5 µM | 0.78% of 290,000 active | AID 1825; in the data active means inhibition above about 22%
Ba/F3 V617F tox: lowers viability of Ba/F3 cells expressing EpoR and JAK2V617F; ATP luminescence; inhibition, % at 5.6 µM; 1.1% of 220,000 active; AID 1446;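 active means inhibition above the campaign mean plus 3 SD over all tested compounds, cut at about 24% in these data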;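 further: cytokine-independent growth of Ba/F3 cells driven by EpoR plus mutant JAK2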
BaF3 tox: parental Ba/F3 viability inhibition as JAK2V617F counter-screen; CellTiter-Glo ATP luminescence; 1.1% of 220,000 active; inhibition, % at 5.6 µM; AID 1486;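 active means inhibition above a per-campaign cutoff, the mean inhibition of all tested compounds plus 3 SD, cut at about 27% in these data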
APP 5UTR inh: APP translation inhibition; SH-SY5Y APP 5'UTR-luciferase reporter, luminescence; inhibition, % at 2 µM; 0.82% of 190,000 active; AID 1285;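 active means inhibition above a set limit, derived from the sample mean plus 3 SD, cut at about 45% in these data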
KLF5 inhibitor: kruppel-like factor 5 inhibition | DLD-1 KLF5 promoter-luciferase reporter, luminescence | inhibition, % at 5 µM | 0.23% of 290,000 active | AID 1700;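 active means inhibition above a per-plate limit of that plate's mean compound inhibition plus 3 SD, cut at about 60% in these data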;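 further: higher means less KLF5 promoter-driven luciferase light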
Each line names hits and unclear results; the compound was inactive in the other large screens. Only some compounds are listed: those with a hit (about 1.8% of all), similar ones and a draw of the others.

Nc1ccc(Br)cc1-c1nc2ccccc2[nH]c1=O	IEC-6 cytotox 39, Ba/F3 V617F tox 66, BaF3 tox 100
CC[n+]1c(C)cc(C)n1-c1ccccc1	Ba/F3 V617F tox 63, BaF3 tox 65
c1ccc(CC2CCN(c3ncnc4sccc34)CC2)cc1	Ba/F3 V617F tox 37, BaF3 tox 44
CC(=O)OCCNc1cc(Sc2nc3ccccc3[nH]2)c2nonc2c1[N+](=O)[O-]	APP 5UTR inh 79.3
CCCCCCCCCCCCCCCC[n+]1ccc(C(N)=O)cc1	none (no result: APP 5UTR inh)
O=C1[C@@H]2Cc3c([nH]c4ccccc34)C(c3ccccc3)N2C(=O)CN1C1CC1 (stereo partly specified)	none (no result: Ba/F3 V617F tox, BaF3 tox, APP 5UTR inh)
CNS(=O)(=O)c1cccc(C(=O)Nc2cccc(Cl)c2)c1	APP 5UTR inh 47.9
CCOc1ccc(-c2cc(C(=O)N3CCN(C)CC3)c3ccccc3n2)cc1	none
CCc1ccc2c(c1)[C@H]1OCC[C@H]1[C@@H](c1cccs1)N2	BaF3 tox 41, APP 5UTR inh 65
CCC(=O)NC1=C(Cl)C(=O)C(NC(=O)CC)=C(Cl)C1=O	IEC-6 cytotox 73 (no result: APP 5UTR inh)
OCCCCNCc1ccc(OCc2ccc(Cl)cc2Cl)cc1	Ba/F3 V617F tox 59, BaF3 tox 27
Cc1ccccc1Cc1ccc(Cl)nn1	none
CN(C1CCCCC1)C(CNS(=O)(=O)c1ccc(Cl)cc1)c1ccccc1 (stereo unspecified)	none (no result: Ba/F3 V617F tox, BaF3 tox, APP 5UTR inh)
Cc1oc2c(CN3CCOCC3)c(O)ccc2c(=O)c1-c1ccc(Cl)cc1	Ba/F3 V617F tox 41, BaF3 tox 48 (no result: APP 5UTR inh)
COc1ccccc1-n1c(-c2ccccc2)c[nH]c1=S	none
OCCN1CCN(C(c2cccs2)c2ccc3cccnc3c2O)CC1 (stereo unspecified)	IEC-6 cytotox 49.6, Ba/F3 V617F tox 100.1, BaF3 tox 85.6, KLF5 inhibitor 83.0
CCC(C)NC(=O)CSc1nc2c(sc(=S)n2Cc2ccco2)c(=O)n1-c1ccccc1 (stereo unspecified)	APP 5UTR inh 67.8
COC(=O)c1nnn(-c2nonc2N)c1COc1ccc(C=O)cc1OC	none
N#CC1=C(SCC(N)=O)NC2=C(C(=O)c3ccccc32)C1c1ccc(Cl)cc1 (stereo unspecified)	none
Cc1cnc(=O)[nH]c1SCc1cccc([N+](=O)[O-])c1	none (no result: Ba/F3 V617F tox, BaF3 tox, APP 5UTR inh)
COc1c(Cl)cc(Cl)cc1/C=N/n1cnnc1	APP 5UTR inh 54.9
CSc1ccccc1NC(=O)c1c(Br)cnn1C	APP 5UTR inh 51
CCCS(=O)(=O)N1CCCC(C(=O)Oc2ccc(OC)cc2)C1 (stereo unspecified)	none (no result: Ba/F3 V617F tox, BaF3 tox, APP 5UTR inh)
CC(C)C(=O)Nc1cccc(C(=O)N2CCCCC2C)c1 (stereo unspecified)	Ba/F3 V617F tox 31.7, BaF3 tox 48.6
COc1cccc(CN(C)Cc2cc(=O)oc3cc(O)c(Cl)cc23)c1	none (no result: Ba/F3 V617F tox, BaF3 tox, APP 5UTR inh)
CCc1ccc(S(=O)(=O)/N=C2/C=C(Sc3ncn[nH]3)C(=O)c3ccccc32)cc1	Ba/F3 V617F tox 71, BaF3 tox 34, APP 5UTR inh 75
Nc1ccccc1-n1c(=O)n(Cc2ccccc2F)c(=O)c2[nH]cnc21	none (no result: Ba/F3 V617F tox, BaF3 tox, APP 5UTR inh)
Cc1ccc2[nH]c3c(c2c1)CN(C(=O)CN1c2ccc(F)cc2CCC1C)CC3 (stereo unspecified)	BaF3 tox 94.5
CC(C)C(=O)NC(=S)/C=C1/N(C)c2ccccc2C1(C)C	Ba/F3 V617F tox 30, BaF3 tox 57
CC(=O)NC(c1ccc(C)cc1)c1cc([N+](=O)[O-])c2cccnc2c1O (stereo unspecified)	none
Nc1cc(Cl)ccc1N1CCOCC1	none
CCN(CC)S(=O)(=O)c1ccc(NC(=O)c2cnccn2)cc1	none (no result: Ba/F3 V617F tox, BaF3 tox, APP 5UTR inh)
COc1ccc(CC(=O)Nc2ccc(-c3cn4ccccc4n3)cc2)cc1	APP 5UTR inh 58
O=C(COc1cccnc1[N+](=O)[O-])NCc1ccc(F)cc1	none (no result: Ba/F3 V617F tox, BaF3 tox, APP 5UTR inh)
O=C(Nc1nccs1)C12CC3CC(C1)CC(C(=O)Nc1nccs1)(C3)C2	Ba/F3 V617F tox 49.9
CCOC(=O)c1cncc(C#CCO)c1	none (no result: APP 5UTR inh)
COC(=O)C1=C(C)NC(C)=C(C(=O)OC)C1c1ccccc1OCc1c(C)no[n+]1[O-]	Ba/F3 V617F tox 32.1, BaF3 tox 35.4
O=C(/C=C/Nc1ccc(S(=O)(=O)Nc2cnc3ccccc3n2)cc1)c1ccccc1	BaF3 tox 51.8 (no result: APP 5UTR inh)
CN(C(=O)CCN1C(=O)S/C(=C\c2ccccc2)C1=O)C1CCS(=O)(=O)C1 (stereo unspecified)	none (no result: Ba/F3 V617F tox, BaF3 tox, APP 5UTR inh)
Cc1ccc2nc(-c3ccc(O)c(O)c3)cn2c1	none (no result: Ba/F3 V617F tox, BaF3 tox, APP 5UTR inh)
COc1ccc(-c2c[n+](CC(=O)c3cccs3)c3n2CCC3)cc1	BaF3 tox 29 (no result: APP 5UTR inh)
Cc1cc(N/N=C/c2ccccc2O)nc(-c2ccccc2O)n1	none
Cc1cc(Br)ccc1OCC(=O)NNC(=O)c1ccc(NC(=O)C2CC2)cc1	APP 5UTR inh 45
